PubChem BioAssay

experiment: compound effects on lung adenocarcinoma cell viability – A549, calcein-AM fluorescence, 48 h, basal, profiling panel (AID 1162); details: higher = more signal; also: test concentration not given here

Row | SMILES | z-score
1 | CO[C@H]1COC(=O)CCC[C@H](C)[C@H](OC)COC(=O)CC=C[C@@H]1C | 1.11
2 | CCO[C@H](c1cc(OC)cc([N+](=O)[O-])c1OC)[C@H](C)[C@@H](OC)[C@H](C)C=CCC(=O)OC | 0.207
3 | O=C1[C@H]2[C@H]3[C@H](O)[C@H](O)CC(=NOC[C@@H](O)COCc4ccco4)[C@@H]3CC[C@H]2C(=O)N1Cc1ccccc1 | -0.355
4 | COC(=O)CC=C[C@@H](C)[C@@H](C=NOC[C@@H](O)COCc1ccco1)OC | 1.3
5 | C[C@@H](c1ccccc1)N1C(=O)[C@H]2[C@H]3[C@H](O)[C@H](O)CC(=NNC(=O)OCc4ccccc4)[C@@H]3CC[C@H]2C1=O | -0.18
6 | CCOC(=O)[C@H](Cc1ccccc1)NC(=O)CCC1CC(OC(=O)NCc2ccc3c(c2)OCO3)CC2(CCCC(COC(=O)NCCOC)O2)O1 (stereo partly specified) | 0.58
7 | CCOC(=O)CCN1C(=O)[C@H]2[C@H]3[C@H](O)[C@H](O)CC(=NNC(=O)OCc4ccccc4)[C@H]3CC[C@H]2C1=O | 0.391
8 | COc1ccc(O[C@H]2C=C[C@@H](c3ccccc3)O[C@@H]2COC(=O)CCC(C)=NOC[C@@H](O)COCc2ccco2)cc1 | 0.944
9 | CCCCOC(OCCCC)C(O)CSc1ccc2ccccc2c1 (stereo unspecified) | -1.28
10 | CC(C)CON=C1C[C@@H](O)[C@@H](O)[C@@H]2[C@@H]3C(=O)N(Cc4ccc5c(c4)OCO5)C(=O)[C@@H]3CC[C@@H]12 | 0.606
11 | COC(=O)[C@H](C)NC(=O)CCC1CC(OC(=O)NCCc2ccc(F)cc2)CC2(CCCC(COC(=O)NCCc3ccccc3OC)O2)O1 (stereo partly specified) | -0.0621
